# Test results: paper PMC7862700, “An all-to-all approach to the identification of sequence-specific readers for epigenetic DNA modifications on cytosine”
# Key:
# Experiment in all cases: DAPPL (digital affinity profiling via proximity ligation, sequencing); 10 mM Tris-HCl pH 7.5, 50 mM NaCl, 1 mM DTT, 4% glycerol, room temperature, 30 min; GST-TFs on glutathione beads, 16-mer random dsDNA library, 0.1% formaldehyde crosslink after washing; high values mean tight binding
# [1] = target: T1, FLI1 (Homo sapiens, UniProt Q01543 1-452); settings: protein: recombinant; tags: N-terminal GST; dsDNA, one strand shown
# T1 sequence: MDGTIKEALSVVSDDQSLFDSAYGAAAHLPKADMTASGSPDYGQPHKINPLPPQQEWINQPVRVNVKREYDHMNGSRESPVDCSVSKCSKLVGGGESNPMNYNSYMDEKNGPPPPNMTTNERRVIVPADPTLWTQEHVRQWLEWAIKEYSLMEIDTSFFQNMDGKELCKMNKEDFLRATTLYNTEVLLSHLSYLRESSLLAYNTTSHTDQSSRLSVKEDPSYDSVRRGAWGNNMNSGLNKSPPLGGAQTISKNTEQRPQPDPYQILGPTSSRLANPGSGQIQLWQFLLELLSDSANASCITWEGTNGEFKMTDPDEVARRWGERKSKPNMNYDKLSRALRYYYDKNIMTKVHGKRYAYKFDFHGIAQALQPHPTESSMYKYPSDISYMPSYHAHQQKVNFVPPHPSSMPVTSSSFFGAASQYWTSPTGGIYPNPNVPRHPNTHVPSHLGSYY
# Summary of the method: (§1)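 GST fusions of human transcription factors were expressed in yeast and captured with glutathione beads. Once given DNA barcodes and pooled alongside a tag-only sample, they were incubated for 30 min at room temperature with 200 nmole of a random double-stranded 16-mer DNA library in Tris/NaCl/DTT/glycerol buffer, then washed, crosslinked (0.1% formaldehyde), proximity-ligated, PCR-amplified and sequenced on an Illumina NextSeq500. The binding signal of each hexamer is its read frequency for a factor divided by its frequency for the tag-only sample.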
# [2] = target: T2, ELK1 (Homo sapiens, UniProt P19419 1-428); settings: protein: recombinant; tags: N-terminal GST; dsDNA, one strand shown
# T2 sequence: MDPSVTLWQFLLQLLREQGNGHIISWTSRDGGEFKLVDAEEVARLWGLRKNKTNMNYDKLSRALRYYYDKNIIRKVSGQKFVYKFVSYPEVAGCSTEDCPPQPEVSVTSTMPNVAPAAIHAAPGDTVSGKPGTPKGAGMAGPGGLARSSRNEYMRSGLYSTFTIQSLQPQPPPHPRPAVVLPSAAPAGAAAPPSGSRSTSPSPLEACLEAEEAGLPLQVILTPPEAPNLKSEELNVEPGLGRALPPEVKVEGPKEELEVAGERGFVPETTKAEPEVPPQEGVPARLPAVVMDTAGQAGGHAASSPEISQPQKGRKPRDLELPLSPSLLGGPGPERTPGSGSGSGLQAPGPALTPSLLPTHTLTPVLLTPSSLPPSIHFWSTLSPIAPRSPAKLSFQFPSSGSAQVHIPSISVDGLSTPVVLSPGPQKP
# Summary of the method: as §1
# [3] = target: T3, GABPA (Homo sapiens, UniProt Q06546 1-454); settings: protein: recombinant; tags: N-terminal GST; dsDNA, one strand shown
# T3 sequence: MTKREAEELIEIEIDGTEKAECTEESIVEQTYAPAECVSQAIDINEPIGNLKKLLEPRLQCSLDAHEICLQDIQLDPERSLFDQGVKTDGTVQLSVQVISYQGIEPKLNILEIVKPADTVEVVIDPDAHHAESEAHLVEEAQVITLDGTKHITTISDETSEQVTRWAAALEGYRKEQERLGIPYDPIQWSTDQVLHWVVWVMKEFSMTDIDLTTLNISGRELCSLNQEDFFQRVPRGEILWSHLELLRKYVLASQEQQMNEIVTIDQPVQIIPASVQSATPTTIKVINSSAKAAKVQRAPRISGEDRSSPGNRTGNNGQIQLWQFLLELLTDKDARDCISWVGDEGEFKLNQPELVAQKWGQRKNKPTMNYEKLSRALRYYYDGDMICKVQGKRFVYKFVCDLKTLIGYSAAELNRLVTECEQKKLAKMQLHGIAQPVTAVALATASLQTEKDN
# Summary of the method: as §1
# [4] = target: T4, ERG (Homo sapiens, UniProt P11308 1-479); settings: protein: recombinant; tags: N-terminal GST; dsDNA, one strand shown
# T4 sequence: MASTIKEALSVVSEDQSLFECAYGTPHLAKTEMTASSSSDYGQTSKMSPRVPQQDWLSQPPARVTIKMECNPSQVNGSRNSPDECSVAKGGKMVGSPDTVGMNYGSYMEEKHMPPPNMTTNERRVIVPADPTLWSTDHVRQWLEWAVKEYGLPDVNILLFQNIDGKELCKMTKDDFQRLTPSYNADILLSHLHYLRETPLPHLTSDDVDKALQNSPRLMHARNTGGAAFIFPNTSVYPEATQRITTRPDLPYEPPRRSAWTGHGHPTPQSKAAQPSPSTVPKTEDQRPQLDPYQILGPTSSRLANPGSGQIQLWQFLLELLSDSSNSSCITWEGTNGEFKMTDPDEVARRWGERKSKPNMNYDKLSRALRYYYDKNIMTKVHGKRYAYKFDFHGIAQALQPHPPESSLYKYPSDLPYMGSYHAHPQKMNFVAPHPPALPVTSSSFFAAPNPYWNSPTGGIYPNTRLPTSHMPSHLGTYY
# Summary of the method: as §1
# [5] = target: ELF1 (Homo sapiens, UniProt P32519 1-619); settings: protein: recombinant; tags: N-terminal GST; dsDNA, one strand shown
# Summary of the method: as §1
# [6] = target: T5, EHF (Homo sapiens, UniProt Q9NZC4 1-300); settings: protein: recombinant; tags: N-terminal GST; dsDNA, one strand shown
# T5 sequence: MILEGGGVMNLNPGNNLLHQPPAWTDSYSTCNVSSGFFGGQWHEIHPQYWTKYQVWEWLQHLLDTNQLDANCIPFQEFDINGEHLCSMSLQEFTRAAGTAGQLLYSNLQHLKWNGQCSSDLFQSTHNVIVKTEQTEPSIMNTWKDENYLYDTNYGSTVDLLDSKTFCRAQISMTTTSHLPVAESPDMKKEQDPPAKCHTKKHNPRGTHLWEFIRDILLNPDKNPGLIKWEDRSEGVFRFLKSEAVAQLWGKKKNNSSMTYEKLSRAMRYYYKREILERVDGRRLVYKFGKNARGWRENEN
# Summary of the method: as §1
# [7] = target: SPI1 (Homo sapiens, UniProt P17947 1-270); settings: protein: recombinant; tags: N-terminal GST; dsDNA, one strand shown
# Summary of the method: as §1
# [8] = target: SPIB (Homo sapiens, UniProt Q01892 1-262); settings: protein: recombinant; tags: N-terminal GST; dsDNA, one strand shown
# Summary of the method: as §1
# [9] = target: T6, ELK3 (Homo sapiens, UniProt P41970 1-407); settings: protein: recombinant; tags: N-terminal GST; dsDNA, one strand shown
# T6 sequence: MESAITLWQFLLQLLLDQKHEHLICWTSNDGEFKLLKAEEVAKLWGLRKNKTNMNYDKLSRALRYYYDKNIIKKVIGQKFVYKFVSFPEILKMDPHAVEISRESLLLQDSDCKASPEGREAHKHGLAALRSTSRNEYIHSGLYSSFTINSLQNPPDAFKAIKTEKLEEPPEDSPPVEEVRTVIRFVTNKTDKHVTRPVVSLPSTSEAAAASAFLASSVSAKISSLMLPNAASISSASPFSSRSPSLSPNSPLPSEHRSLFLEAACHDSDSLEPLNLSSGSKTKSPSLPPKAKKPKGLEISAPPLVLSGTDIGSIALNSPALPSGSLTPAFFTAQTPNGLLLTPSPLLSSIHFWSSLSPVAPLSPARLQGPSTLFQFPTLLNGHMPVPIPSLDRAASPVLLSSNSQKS
# Summary of the method: as §1
# [10] = target: T7, FEV (Homo sapiens, UniProt Q99581 1-238); settings: protein: recombinant; tags: N-terminal GST; dsDNA, one strand shown
# T7 sequence: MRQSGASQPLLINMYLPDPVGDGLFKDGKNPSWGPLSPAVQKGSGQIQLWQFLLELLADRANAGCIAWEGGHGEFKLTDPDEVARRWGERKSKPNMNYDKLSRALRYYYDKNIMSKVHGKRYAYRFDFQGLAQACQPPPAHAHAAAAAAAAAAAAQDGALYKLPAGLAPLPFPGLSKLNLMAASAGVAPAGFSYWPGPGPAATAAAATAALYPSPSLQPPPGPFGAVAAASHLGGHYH
# Summary of the method: as §1
# [11] = target: ETV5 (Homo sapiens, UniProt P41161 1-510); settings: protein: recombinant; tags: N-terminal GST; dsDNA, one strand shown
# Summary of the method: as §1
# [12] = target: HSF1 (Homo sapiens, UniProt Q00613 1-529); settings: protein: recombinant; tags: N-terminal GST; chain copies: 3; dsDNA, one strand shown
# Summary of the method: as §1
# [13] = target: T8, SPIC (Homo sapiens, UniProt Q8N5J4 1-248); settings: protein: recombinant; tags: N-terminal GST; dsDNA, one strand shown
# T8 sequence: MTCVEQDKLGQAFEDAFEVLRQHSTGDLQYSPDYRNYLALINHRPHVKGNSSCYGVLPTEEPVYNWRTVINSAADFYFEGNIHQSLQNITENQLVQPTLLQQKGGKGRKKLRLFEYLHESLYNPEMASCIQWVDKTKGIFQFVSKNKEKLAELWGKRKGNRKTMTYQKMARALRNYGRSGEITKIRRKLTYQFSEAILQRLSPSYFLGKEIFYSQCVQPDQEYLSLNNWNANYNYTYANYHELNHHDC
# Summary of the method: as §1
# [14] = target: ELF4 (Homo sapiens, UniProt Q99607 1-663); settings: protein: recombinant; tags: N-terminal GST; dsDNA, one strand shown
# Summary of the method: as §1
# [15] = target: T9, ELK4 (Homo sapiens, UniProt P28324-2 1-405); settings: protein: recombinant; tags: N-terminal GST; dsDNA, one strand shown
# T9 sequence: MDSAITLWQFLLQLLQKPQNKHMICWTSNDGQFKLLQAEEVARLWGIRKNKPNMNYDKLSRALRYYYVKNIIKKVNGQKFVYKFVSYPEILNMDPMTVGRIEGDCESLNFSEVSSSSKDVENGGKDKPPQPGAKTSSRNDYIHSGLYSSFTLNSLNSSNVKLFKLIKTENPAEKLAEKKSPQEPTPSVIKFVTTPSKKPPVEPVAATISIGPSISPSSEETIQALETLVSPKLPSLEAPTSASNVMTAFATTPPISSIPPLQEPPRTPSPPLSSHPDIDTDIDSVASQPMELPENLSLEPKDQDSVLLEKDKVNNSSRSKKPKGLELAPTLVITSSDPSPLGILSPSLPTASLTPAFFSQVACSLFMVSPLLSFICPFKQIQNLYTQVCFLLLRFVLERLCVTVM
# Summary of the method: as §1
# [16] = target: T10, ETV2 (Homo sapiens, UniProt O00321 1-342); settings: protein: recombinant; tags: N-terminal GST; dsDNA, one strand shown
# T10 sequence: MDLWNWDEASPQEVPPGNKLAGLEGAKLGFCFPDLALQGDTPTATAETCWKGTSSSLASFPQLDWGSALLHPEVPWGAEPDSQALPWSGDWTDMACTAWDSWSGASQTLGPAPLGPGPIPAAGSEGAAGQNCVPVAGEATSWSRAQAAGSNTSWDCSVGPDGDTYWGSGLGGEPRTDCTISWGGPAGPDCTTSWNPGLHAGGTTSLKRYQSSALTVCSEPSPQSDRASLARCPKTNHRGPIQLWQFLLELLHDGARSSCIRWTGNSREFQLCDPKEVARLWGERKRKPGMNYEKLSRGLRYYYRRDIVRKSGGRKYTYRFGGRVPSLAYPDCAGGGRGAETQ
# Summary of the method: as §1
# [17] = target: T11, ELF3 (Homo sapiens, UniProt P78545 1-371); settings: protein: recombinant; tags: N-terminal GST; dsDNA, one strand shown
# T11 sequence: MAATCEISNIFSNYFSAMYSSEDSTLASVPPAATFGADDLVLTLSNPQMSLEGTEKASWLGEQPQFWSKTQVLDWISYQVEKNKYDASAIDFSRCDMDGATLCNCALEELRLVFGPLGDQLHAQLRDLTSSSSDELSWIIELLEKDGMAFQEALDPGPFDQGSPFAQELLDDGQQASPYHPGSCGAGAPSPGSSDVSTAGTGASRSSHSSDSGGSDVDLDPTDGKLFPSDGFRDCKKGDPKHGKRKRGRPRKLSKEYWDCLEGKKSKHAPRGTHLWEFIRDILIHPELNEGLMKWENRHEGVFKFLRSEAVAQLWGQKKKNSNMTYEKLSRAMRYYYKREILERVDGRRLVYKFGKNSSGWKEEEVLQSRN
# Summary of the method: as §1
# [18] = target: ETV1 (Homo sapiens, UniProt P50549 1-477); settings: protein: recombinant; tags: N-terminal GST; dsDNA, one strand shown
# Summary of the method: as §1
# Chain of ETV5 (P41161 whole entry): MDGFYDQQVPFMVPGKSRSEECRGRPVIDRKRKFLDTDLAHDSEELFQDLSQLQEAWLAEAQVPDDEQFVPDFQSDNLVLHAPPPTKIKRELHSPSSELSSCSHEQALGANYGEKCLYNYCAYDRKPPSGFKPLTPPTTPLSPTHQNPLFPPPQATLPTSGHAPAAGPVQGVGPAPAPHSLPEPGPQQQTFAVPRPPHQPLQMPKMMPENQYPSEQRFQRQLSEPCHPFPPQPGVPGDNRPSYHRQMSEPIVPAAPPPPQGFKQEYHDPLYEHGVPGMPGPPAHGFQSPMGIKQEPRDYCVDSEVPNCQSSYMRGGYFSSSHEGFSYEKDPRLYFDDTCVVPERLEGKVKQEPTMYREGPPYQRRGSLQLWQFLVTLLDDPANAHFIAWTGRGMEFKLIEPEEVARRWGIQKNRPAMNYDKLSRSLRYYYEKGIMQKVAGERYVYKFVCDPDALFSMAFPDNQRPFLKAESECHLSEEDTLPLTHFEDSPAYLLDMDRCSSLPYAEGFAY
# Chain of ETV1 (P50549 whole entry): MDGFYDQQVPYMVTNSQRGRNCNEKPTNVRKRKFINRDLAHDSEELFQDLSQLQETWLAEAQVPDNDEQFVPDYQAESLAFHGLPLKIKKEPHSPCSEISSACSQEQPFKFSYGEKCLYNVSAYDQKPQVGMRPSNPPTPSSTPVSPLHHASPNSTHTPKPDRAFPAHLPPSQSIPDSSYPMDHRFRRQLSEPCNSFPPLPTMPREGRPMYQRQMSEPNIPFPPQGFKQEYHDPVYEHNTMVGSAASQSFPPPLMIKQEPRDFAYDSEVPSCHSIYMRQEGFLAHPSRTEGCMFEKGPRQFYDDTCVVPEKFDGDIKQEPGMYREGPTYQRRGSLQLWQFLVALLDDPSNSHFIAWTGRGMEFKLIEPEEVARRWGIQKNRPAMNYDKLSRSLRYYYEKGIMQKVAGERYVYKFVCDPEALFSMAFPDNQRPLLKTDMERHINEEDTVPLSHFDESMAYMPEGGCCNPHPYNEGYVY
# Chain of ELF4 (Q99607 whole entry): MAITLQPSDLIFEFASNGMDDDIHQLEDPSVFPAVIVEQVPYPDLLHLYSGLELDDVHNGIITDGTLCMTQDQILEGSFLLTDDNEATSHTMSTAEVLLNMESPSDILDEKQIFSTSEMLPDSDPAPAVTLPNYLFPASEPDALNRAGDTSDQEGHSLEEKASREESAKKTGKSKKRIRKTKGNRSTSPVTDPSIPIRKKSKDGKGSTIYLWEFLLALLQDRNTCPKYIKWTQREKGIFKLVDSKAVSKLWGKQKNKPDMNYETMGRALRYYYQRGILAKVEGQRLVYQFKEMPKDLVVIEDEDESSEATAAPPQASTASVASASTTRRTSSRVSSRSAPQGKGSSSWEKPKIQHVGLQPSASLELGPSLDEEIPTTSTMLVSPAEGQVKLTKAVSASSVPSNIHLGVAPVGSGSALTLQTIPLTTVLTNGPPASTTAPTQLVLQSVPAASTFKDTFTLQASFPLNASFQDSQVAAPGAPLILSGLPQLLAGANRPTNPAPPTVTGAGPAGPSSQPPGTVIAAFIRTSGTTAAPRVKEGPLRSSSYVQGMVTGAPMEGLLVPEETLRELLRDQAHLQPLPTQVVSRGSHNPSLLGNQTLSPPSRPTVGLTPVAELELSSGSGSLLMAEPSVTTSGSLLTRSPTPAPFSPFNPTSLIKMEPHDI
# Chain of SPIB (Q01892 whole entry): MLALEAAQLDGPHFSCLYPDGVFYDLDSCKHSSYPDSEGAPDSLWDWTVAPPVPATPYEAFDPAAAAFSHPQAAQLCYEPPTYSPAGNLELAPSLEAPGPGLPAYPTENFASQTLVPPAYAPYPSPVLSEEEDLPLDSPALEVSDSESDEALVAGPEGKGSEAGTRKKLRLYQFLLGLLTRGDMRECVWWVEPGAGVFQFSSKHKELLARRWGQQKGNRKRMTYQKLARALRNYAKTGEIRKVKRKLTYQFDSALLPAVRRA
# Chain of HSF1 (Q00613 whole entry): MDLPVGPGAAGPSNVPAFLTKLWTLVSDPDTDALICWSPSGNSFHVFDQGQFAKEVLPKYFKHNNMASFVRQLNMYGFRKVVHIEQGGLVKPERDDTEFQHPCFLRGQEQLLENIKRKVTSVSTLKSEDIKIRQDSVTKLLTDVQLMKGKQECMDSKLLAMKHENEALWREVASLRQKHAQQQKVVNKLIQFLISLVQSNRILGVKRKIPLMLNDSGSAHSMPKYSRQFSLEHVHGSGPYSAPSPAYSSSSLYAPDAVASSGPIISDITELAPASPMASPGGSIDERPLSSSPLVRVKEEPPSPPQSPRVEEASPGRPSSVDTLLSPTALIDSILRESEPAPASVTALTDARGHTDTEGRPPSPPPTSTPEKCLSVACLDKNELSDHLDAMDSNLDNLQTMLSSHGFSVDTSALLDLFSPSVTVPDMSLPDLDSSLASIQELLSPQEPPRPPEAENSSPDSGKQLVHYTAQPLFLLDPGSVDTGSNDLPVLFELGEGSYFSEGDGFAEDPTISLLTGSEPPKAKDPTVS
# Chain of ELF1 (P32519 whole entry): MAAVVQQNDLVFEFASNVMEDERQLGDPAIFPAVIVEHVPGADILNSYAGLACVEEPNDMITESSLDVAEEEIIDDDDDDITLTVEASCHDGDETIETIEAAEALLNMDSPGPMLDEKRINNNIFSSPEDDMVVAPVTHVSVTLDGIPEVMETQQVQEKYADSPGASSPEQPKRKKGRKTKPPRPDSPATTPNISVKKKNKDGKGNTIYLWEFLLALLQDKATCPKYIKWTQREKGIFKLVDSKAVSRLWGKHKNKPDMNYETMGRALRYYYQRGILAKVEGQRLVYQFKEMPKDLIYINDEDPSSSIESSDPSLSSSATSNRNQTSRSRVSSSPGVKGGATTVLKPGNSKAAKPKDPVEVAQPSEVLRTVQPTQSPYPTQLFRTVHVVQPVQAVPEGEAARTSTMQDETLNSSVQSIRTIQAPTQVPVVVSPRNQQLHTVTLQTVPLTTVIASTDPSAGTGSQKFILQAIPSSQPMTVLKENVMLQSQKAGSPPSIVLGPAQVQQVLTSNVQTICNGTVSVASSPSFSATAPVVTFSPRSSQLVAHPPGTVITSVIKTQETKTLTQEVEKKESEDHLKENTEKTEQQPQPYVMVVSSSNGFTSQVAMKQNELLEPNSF
sequence,measurement,setting,value
TGCCCG,binding signal,[1],"1.16 fold enrichment (6-mer frequency, TF over GST control)"
same,binding signal,[2],"1.16 fold enrichment (6-mer frequency, TF over GST control)"
same,binding signal,[3],"1.24 fold enrichment (6-mer frequency, TF over GST control)"
same,binding signal,[4],"1.19 fold enrichment (6-mer frequency, TF over GST control)"
same,binding signal,[5],"1.2 fold enrichment (6-mer frequency, TF over GST control)"
same,binding signal,[6],"1.27 fold enrichment (6-mer frequency, TF over GST control)"
same,binding signal,[7],"1.13 fold enrichment (6-mer frequency, TF over GST control)"
same,binding signal,[8],"1.14 fold enrichment (6-mer frequency, TF over GST control)"
same,binding signal,[9],"1.12 fold enrichment (6-mer frequency, TF over GST control)"
same,binding signal,[10],"1.27 fold enrichment (6-mer frequency, TF over GST control)"
same,binding signal,[11],"1.21 fold enrichment (6-mer frequency, TF over GST control)"
same,binding signal,[12],"1.01 fold enrichment (6-mer frequency, TF over GST control)"
same,binding signal,[13],"1.34 fold enrichment (6-mer frequency, TF over GST control)"
same,binding signal,[14],"1.21 fold enrichment (6-mer frequency, TF over GST control)"
same,binding signal,[15],"1.16 fold enrichment (6-mer frequency, TF over GST control)"
same,binding signal,[16],"1.26 fold enrichment (6-mer frequency, TF over GST control)"
same,binding signal,[17],"1.32 fold enrichment (6-mer frequency, TF over GST control)"
same,binding signal,[18],"1.21 fold enrichment (6-mer frequency, TF over GST control)"
